# In publication PMC12864922, “TDP-43 directly inhibits mRNA accumulation in neurites through modulation of mRNA stability”:
# In all, about 9,900 sequences were measured (“r (bound/input frequency ratio)”: median about 0.7, highest 2% from about 6.5 on). Many of the other results were omitted from the sample, so the highest values are more common in it than they were.
# B1: ENSMUSG00000034801.222|Sos2 (ssRNA)
# RNA: GGGAGUUCUACAGUCCGACGAUCGCUUCGAUAUCCGCAUGCUAUGUAAGUCUGGAACAAAAGUGUCUUAUGGCAUAAGAACCAACUGCCAUUGUCAAACCUAUUAACUGUCUUUAAUCUCGUGUUAACUGAAAUUUUUGAAAAGUUUUUCCAGAUUAGUAAUAUUUAAACAGAAAAUACUUUAAAAAGCUUUAUUAAAUUUUUUAAUCAGGAUAAAGCUUUGCCAUUUGGAUACUAUCAUUCAAAGUGAUCAAGGUAUGUAUGUUAUGCUGAUAGUGCAGUAGCAGCCAUUGUAAAGUAGCCACUCUUGCGGUCGCACUAGUGUGGAAUUCUCGGGUGUCAAGG
# B2: ENSMUSG00000061578.107|Ksr2|134:138;220:225 (ssRNA)
# RNA: GGGAGUUCUACAGUCCGACGAUCGCUUCGAUAUCCGCAUGCUAGGCCUCUCUGGGGACCAGUCCCUGGCCUUCACCCUUCUCCCAUUUUGUAAGAACACUGUUCUAACUCACCUCAUGCCCACGCUACCCUGGGCAACUGGAGAACACCAUAGCGUUUCAGCUGAUGUGACAUUUGCACACACCUUUACCAGUUCACCAUCAUUCAUGGCUUCCCCCAAAGUCCCGAGUCCUGAGAACCGGGGCUGUGGCAAGAGAGUUCUGCACACAUCUCUCUGUGGGGCUAGCAAUGCCGGGGUUAAGUUCUCUUGCGGUCGCACUAGUGUGGAAUUCUCGGGUGUCAAGG
# B3: ENSMUSG00000031028.253|Tub (ssRNA)
# RNA: GGGAGUUCUACAGUCCGACGAUCGCUUCGAUAUCCGCAUGCUAAGCUCUUGCCUGUGUGCCAUCUGUGAGAAGCUUCUUGGAGCUGAGACACCAGAGGGAAGCAAAGAGCAUUUAGACAUUGCUUUUUGCUUUGAAAUAGAUAUGUUUGGAAACGCUAAGUAGAAGUUUAAAAAGUAGAGUCAUGUAGAGUCAUGCUUUGAAUAUGUGGGUCAUGCUUUAGAUAUGAAGAGGCUAUGCAGGUAAGGAGGCUGGAUUGAUGUAAAUGGAAGUAGUACUUUAAGAAAGCUCUAGAUUUCCCAGGUCUCUUGCGGUCGCACUAGUGUGGAAUUCUCGGGUGUCAAGG
# B4: ENSMUSG00000031028.56|Tub|187:199;217:221 (ssRNA)
# RNA: GGGAGUUCUACAGUCCGACGAUCGCUUCGAUAUCCGCAUGCUACCAAGGUCAACACACAUGCCCAGUCCUGGGUCAGUCCCCUGCUGCAGUGGUGUUAUCACACCGGAAAGCCUCUUCACCUGGAGGUACAGAGGGAGAGGAAGCACAAGCCUGGCUGCUGUGGCUCAGCCAUCCACUCAGCCUACGAGUCAGAGACAGUGGGUGUCCCGGGAAGCAGGGGUACAGUGACACACACACAUACUACAGGGCACUCAAGCUCAUACUAGAAAAAGCUCUGGUGGUCAGCAGAAAGCACUCCCACUCUCUUGCGGUCGCACUAGUGUGGAAUUCUCGGGUGUCAAGG
# Target: TDP-43 (Homo sapiens, UniProt Q13148 1-414)
# Test: RNA Bind-n-Seq with designed 260-mer pool; 25 mM Tris-HCl, 150 mM KCl, 3 mM MgCl2, BSA (printed 500 mg/mL), 20 units/mL SUPERase IN; pH not stated; 500 nM RNA pool, 1 h, 4 C; TDP-43 5, 50, 500 nM; high values mean tight binding
# Settings: protein: recombinant; tags: SBP (GST cleaved off with PreScission; pGEX-GST-SBP)
# Outline: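 Binding (R) is the ratio of each oligo's mapped-read-normalized abundance in the bound fraction to its abundance in the input. To obtain it, SBP-tagged recombinant TDP-43 (5, 50 or 500 nM) on streptavidin beads was incubated with 500 nM of an in vitro-transcribed 260-nt 3′ UTR oligo pool for 1 h at 4 °C in 25 mM Tris-HCl, 150 mM KCl, 3 mM MgCl2, BSA and SUPERase IN. The RNA retained after washing was released with biotin, then reverse transcribed, amplified by PCR and sequenced.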
# Chain of TDP-43 (Q13148 whole entry): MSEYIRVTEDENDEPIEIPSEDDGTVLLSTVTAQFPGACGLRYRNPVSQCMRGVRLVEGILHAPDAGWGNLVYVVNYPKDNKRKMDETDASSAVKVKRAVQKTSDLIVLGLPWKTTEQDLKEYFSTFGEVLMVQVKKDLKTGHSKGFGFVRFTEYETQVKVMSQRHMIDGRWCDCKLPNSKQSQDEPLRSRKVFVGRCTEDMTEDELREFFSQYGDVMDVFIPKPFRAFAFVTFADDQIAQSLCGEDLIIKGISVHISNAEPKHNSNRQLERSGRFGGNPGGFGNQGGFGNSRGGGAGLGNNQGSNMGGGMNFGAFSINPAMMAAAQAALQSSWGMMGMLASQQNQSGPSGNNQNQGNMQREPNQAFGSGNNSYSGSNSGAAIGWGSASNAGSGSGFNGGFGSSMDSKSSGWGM
row,Binder,binding signal
1,B1,0.0419 R (bound/input frequency ratio)
2,B2,0.895 R (bound/input frequency ratio)
3,B3,2.03 R (bound/input frequency ratio)
4,B4,1.06 R (bound/input frequency ratio)
